Assay outcomes (PubChem)
Rows were chosen to be rich in hits. Some 2.4% of all compounds tested hit in one or more screens of this group.
POLB inh: inhibitors of human DNA polymerase beta; Pol beta primer extension/strand displacement, fluorescence kinetic; P06746; AID 485314; Potency, µM (doses to about 114 µM), for the others: at the highest dose activity change, negative = inhibition, most hits filed as inhibitors; hit rate 1.3% among 340,000; note: potency is the fitted concentration of half-maximal effect; % is set by controls: 0 for no effect and ±100 for the full control effect
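10 nM enzyme + cpd, 15 min RT; start with substrate 50 nM final; read 0 min and after 10 min RT. Corrected, normalized data; 4-parameter Hill curve fit.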
Pol kappa inh-1: DNA polymerase kappa (human) inhibition; Q9UBT6; purified Pol kappa, fluorescent DNA synthesis assay, 10 min; Potency, µM (doses to about 107 µM), inactives show at the highest dose activity, negative = inhibition, usual class: inhibitors; hit rate 0.53% among 400,000; AID 588579; note: potency is the fitted concentration of half-maximal effect; % is set by controls: 0 for no effect and ±100 for the full control effect
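Readout: fluorescence, taken kinetically at 0 and 10 min. Conditions: 10 nM Pol kappa, 15 min RT compound preincubation, 50 nM substrate final. Controls: enzyme-free buffer wells.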
FEN1 inh: inhibitors of human flap endonuclease 1; Potency, µM (highest dose often 114 µM), for inactives: at the top dose activity change, negative = inhibition, usual class: inhibitors; hit rate 0.35% among 390,000; P39748; Recombinant FEN1 flap cleavage, fluorescence, 15 min; note: potency is the fitted concentration of half-maximal effect; % is set by controls: 0 for no effect and ±100 for the full control effect; nearly all actives have a fitted effect of over 65% in size
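Enzyme 10 nM, 15 min RT preincubation with compound; start with substrate 50 nM final; reads at 0 and 15 min; qHTS titration, four-parameter Hill fit.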
WRN inhibitor: blocks human WRN helicase; Potency, µM (doses to about 114 µM), without a hit: at the top dose activity change, negative = inhibition, most hits filed as inhibitors; Q14191; AID 651768; WRN helicase unwinding, fluorescent forked duplex, kinetic; hit rate 0.46% among 360,000; note: potency is the fitted concentration of half-maximal effect; % is set by controls: 0 for no effect and ±100 for the full control effect; nearly all actives have a fitted effect of over 55% in size
Target sequence (Q14191 whole entry, looked up): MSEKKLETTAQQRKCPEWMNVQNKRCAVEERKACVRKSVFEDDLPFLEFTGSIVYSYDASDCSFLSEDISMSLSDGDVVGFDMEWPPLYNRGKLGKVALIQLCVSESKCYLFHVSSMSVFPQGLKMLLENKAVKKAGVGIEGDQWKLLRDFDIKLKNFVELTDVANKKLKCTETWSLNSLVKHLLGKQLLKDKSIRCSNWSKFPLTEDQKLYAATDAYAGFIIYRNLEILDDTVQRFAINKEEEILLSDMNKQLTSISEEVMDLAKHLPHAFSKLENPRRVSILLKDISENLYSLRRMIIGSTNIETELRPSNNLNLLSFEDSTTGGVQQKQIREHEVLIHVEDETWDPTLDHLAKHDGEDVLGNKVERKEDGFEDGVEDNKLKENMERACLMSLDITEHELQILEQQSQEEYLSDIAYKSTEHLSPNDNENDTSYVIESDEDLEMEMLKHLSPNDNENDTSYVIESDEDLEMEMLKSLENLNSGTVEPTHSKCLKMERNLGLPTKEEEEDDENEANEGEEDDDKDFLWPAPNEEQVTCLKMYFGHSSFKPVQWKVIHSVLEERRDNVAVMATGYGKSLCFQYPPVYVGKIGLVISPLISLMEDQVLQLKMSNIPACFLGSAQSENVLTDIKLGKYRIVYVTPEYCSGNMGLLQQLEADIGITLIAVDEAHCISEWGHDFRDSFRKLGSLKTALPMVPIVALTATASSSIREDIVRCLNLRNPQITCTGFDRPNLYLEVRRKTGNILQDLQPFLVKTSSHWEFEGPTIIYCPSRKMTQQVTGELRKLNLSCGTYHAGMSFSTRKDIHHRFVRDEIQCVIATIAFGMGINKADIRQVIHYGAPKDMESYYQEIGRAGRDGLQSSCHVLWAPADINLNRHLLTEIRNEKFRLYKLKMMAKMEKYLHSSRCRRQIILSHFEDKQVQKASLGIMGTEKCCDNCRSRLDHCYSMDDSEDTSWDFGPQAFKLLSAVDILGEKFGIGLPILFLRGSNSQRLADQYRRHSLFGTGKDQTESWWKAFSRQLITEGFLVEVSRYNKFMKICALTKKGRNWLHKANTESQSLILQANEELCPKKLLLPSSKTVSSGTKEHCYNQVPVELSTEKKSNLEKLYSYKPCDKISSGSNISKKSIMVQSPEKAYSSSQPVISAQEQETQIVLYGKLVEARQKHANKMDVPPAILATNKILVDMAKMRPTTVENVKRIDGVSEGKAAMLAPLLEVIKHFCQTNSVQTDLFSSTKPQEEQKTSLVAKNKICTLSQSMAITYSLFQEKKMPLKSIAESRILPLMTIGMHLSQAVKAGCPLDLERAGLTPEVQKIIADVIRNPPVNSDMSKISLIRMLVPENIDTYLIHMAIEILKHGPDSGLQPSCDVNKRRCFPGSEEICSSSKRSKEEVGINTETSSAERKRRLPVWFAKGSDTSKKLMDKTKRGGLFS
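Primary qHTS, 1536-well format. 20 nM WRN + compound, 15 min RT; start with 100 nM forked fluorophore/quencher duplex, 2 mM ATP (final); kinetic read ex 525/em 598 nm.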
POLI inh: DNA polymerase iota (human) inhibition | Q9UNA4 | Pol iota fluorescent replication assay, 10 min | Potency, µM (top dose mostly 115 µM), for the others: at the highest dose activity, negative = inhibition, usual class: inhibitors | hit rate 1% among 390,000; note: potency is the fitted concentration of half-maximal effect
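Fluorescent replication assay read twice, at 0 min and 10 min after adding 50 nM (final) substrate. Enzyme (10 nM) and compounds were first incubated 15 min at room temperature; enzyme-free buffer wells were negative controls.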
Pol eta inh-1: blocks human DNA polymerase eta activity; recombinant Pol eta, fluorescent DNA replication assay; Potency, µM (highest dose often 114 µM), without a hit: top-dose activity change, negative = inhibition, usual class: inhibitors; hit rate 1.2% among 390,000; note: potency is the fitted concentration of half-maximal effect; % is set by controls: 0 for no effect and ±100 for the full control effect
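Pol eta at 10 nM preincubated with compounds 15 min at room temperature; reaction started with fluorescent substrate (50 nM final) and read kinetically at 0 and 10 min.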
PGK validate: blocks T. brucei phosphoglycerate kinase; AID 686980; TbPGK coupled GAPDH assay, Kinase-Glo luminescence; Potency, µM (highest dose often 57.5 µM), for inactives: top-dose activity change, negative = inhibition, actives largely listed as inhibitors; shares compounds with Pol kappa inh-1; hit rate 79% among 500; note: potency is the fitted concentration of half-maximal effect; % is set by controls: 0 for no effect and ±100 for the full control effect; nearly all actives have a fitted effect of over 65% in size
Pol iota confirm: Confirm cherry-picked inhibitors of human polymerase iota | shares compounds with Pol kappa inh-1 | Pol iota primer extension, TAMRA/BHQ fluorescence | Potency, µM, most hits filed as inhibitors | hit rate 77% among 1,500; note: potency is the fitted concentration of half-maximal effect
GALK inh confirm: galactokinase (human) inhibition, confirmation; shares compounds with Pol eta inh-1; purified GALK, Kinase-Glo ATP depletion luminescence; Potency, µM (doses to about 115 µM), without a hit: at the highest dose activity, negative = inhibition, most hits filed as inhibitors; hit rate 70% among 150
Redox cycling: generates H2O2 by redox cycling, flagging GALK artifacts | hit rate 40% among 150 | shares compounds with Pol eta inh-1 | Phenol red-HRP H2O2 redox cycling, absorbance 600 nm | AID 2035 | Potency, µM (highest dose often 115 µM), inactives show at the top dose activity change, negative = H2O2 signal, most hits filed as inhibitors
HEK293 viability: reduces HEK-293 cell viability in GALK counter-screen; hit rate 10% among 170; HEK-293 viability, ATP luminescence (CellTiter-Glo), 24/48 h; shares compounds with Pol eta inh-1; AID 2547; Potency, µM (series often up to 46.1 µM), for inactives: top-dose activity change, negative = cytotoxicity, most hits filed as inhibitors; note: potency is the fitted concentration of half-maximal effect; % is set by controls: 0 for no effect and ±100 for the full control effect
Pol kappa inh-2: Pol kappa (human) inhibition, cherry-pick confirmation | shares compounds with Pol eta inh-1 | purified Pol-kappa, fluorescent strand-displacement substrate | Potency, µM, usual class: inhibitors | hit rate 76% among 920 | AID 720501; note: potency is the fitted concentration of half-maximal effect
Pol eta inh-2: Pol eta (human) inhibition, cherry-pick confirmation; Potency, µM, most hits filed as inhibitors; shares compounds with Pol eta inh-1; Pol eta primer extension, TAMRA/BHQ fluorescence, 10 min; hit rate 64% among 2,600; note: potency is the fitted concentration of half-maximal effect
* = called active by the depositor; [ ] = dose if it differs, or a comment. Calls come from the whole dose curve; as a rule, active = well fitted curve in the direction sought with a large enough effect; inconclusive = small, poorly fitted or top-dose-only effect, or another doubt; inactive = no such curve, though single readings can be large; an effect the other way counts as inactive or inconclusive.

For NC(=O)Cc1ccc(C(=O)CSc2nnc(-c3ccncc3)n2C2CC2)s1 the results were Pol kappa inh-1 79.4µM*, FEN1 inh inconclusive, WRN inhibitor inconclusive, POLI inh 14.1µM*, Pol eta inh-1 12.6µM*, Pol iota confirm inconclusive and Pol eta inh-2 75.7*.
For C#CCOCCOCCOCCNc1nc(N2CCN(C(=O)Cn3cc(CCO)nn3)CC2)nc(N2CCN(C(=O)Cn3cc(CCCCN)nn3)CC2)n1 the results were Pol kappa inh-1 -11.1%, FEN1 inh -4.2%, WRN inhibitor -2.5%, POLI inh 8.3% and Pol eta inh-1 -12.6%.
`Cc1cc(N/N=C/c2ccc(O)cc2)nc(NS(=O)(=O)c2ccccc2)n1` gave POLB inh 17.8µM*, Pol kappa inh-1 inconclusive, FEN1 inh -7.2%, WRN inhibitor -27.6%[57.1 µM], POLI inh inconclusive, Pol eta inh-1 20µM*, PGK validate 5.17µM* and Pol eta inh-2 inconclusive.
For COc1ccc(-c2cc3ccccc3oc2=O)cc1NC(=O)c1ccc([N+](=O)[O-])o1 the results were POLB inh inconclusive, Pol kappa inh-1 -11.0%, FEN1 inh 6.7%, WRN inhibitor -21.0%, POLI inh -3.7% and Pol eta inh-1 inconclusive.
Screening COc1ccc(/C=N/NC(=O)c2cc(O)c(O)c(O)c2)cc1Cn1cc([N+](=O)[O-])cn1 returned POLB inh 0.562µM*, Pol kappa inh-1 3.98µM*, FEN1 inh inconclusive, WRN inhibitor 8.91µM*, POLI inh 3.16µM*, Pol eta inh-1 2.82µM*, PGK validate inconclusive, Pol iota confirm 8.44* and Pol eta inh-2 15.1*.
COc1cc(/C=C(\C#N)c2nc3ccccc3s2)cc([N+](=O)[O-])c1O was read as POLB inh 39.8µM*, Pol kappa inh-1 89.1µM*, FEN1 inh inconclusive, WRN inhibitor inconclusive, POLI inh inconclusive, Pol eta inh-1 inconclusive, Pol iota confirm 75.2* and Pol eta inh-2 75.7*.
`COCCn1c(=O)c(-c2ccc(Cl)cc2)nc2cnc(N3CCOCC3)nc21` gave Pol kappa inh-1 -6.2%[60.1 µM].
Screening O=C(O)c1cccc(-n2cccc2/C=C2\NC(=O)N(Cc3ccc(F)cc3)C2=O)c1 returned POLB inh 11.2µM*, Pol kappa inh-1 79.4µM*, FEN1 inh inconclusive, WRN inhibitor inconclusive, POLI inh 22.4µM*, Pol eta inh-1 20µM*, Pol iota confirm 67* and Pol eta inh-2 30.1*.
O=C(O)Cc1ccc(NC(=O)c2ccc3c(c2)C(=O)N(Cc2ccco2)C3=O)cc1 was read as POLB inh -7.4%, Pol kappa inh-1 inconclusive, FEN1 inh -26.3%, WRN inhibitor 39.8µM*, POLI inh 11.2µM*, Pol eta inh-1 3.98µM*, Pol iota confirm 59.7* and Pol eta inh-2 23.9*.
`O=C(O)c1cc(/C=C/C(=O)c2cc(F)ccc2O)c2c(c1)COCO2` gave POLB inh inconclusive, Pol kappa inh-1 inconclusive, FEN1 inh -28.3%, WRN inhibitor -24.7%[11.6 µM], POLI inh 14.1µM*, Pol eta inh-1 22.4µM*, Pol iota confirm 67* and Pol eta inh-2 47.8*.
`CC1CCC(C(=O)NNC(=O)c2cc(-c3ccco3)[nH]n2)CC1` (centres undefined) gave POLB inh -0.3%, Pol kappa inh-1 1.2%, FEN1 inh 0.2%, WRN inhibitor -8.5%, POLI inh 16.5% and Pol eta inh-1 -4.0%.
For CCOc1ccc(CNS(=O)(=O)c2ccc3[nH]c(=O)ccc3c2)cc1 the results were POLB inh 17.1%, Pol kappa inh-1 -5.1%[60.1 µM], FEN1 inh 7.5%, POLI inh -3.5% and Pol eta inh-1 -13.0%.
For FC(F)(F)C1=Nc2cccc3cccc(c23)N1 the results were Pol kappa inh-1 6.31µM*, FEN1 inh 50.1µM*, WRN inhibitor inconclusive, POLI inh 1.58µM*, Pol eta inh-1 2.24µM*, Pol iota confirm 16.8*, Pol kappa inh-2 7.52* and Pol eta inh-2 21.3*.
O=C1CCCC2=C1C(c1ccc(O)c(O)c1)Nc1ccc3ncccc3c12 (centres undefined) was read as POLB inh 11.2µM*, Pol kappa inh-1 39.8µM*, FEN1 inh inconclusive, WRN inhibitor inconclusive, POLI inh 12.6µM*, Pol eta inh-1 35.5µM*, Pol iota confirm inconclusive and Pol eta inh-2 inconclusive.
CCOc1ccc(S(=O)(=O)Nc2ccc3oc(C)c(C(=O)OCCOC)c3c2)cc1 was read as POLB inh -23.8%, Pol kappa inh-1 -6.9%[60.1 µM], FEN1 inh 2.1%, POLI inh 11.8% and Pol eta inh-1 -24.5%.
For c1coc(C2Nc3ccccc3C3OCCC23)c1 (centres undefined) the results were POLB inh 8.0%, Pol kappa inh-1 -9.1%, FEN1 inh 5.3%, WRN inhibitor -2.1%, POLI inh 0.3% and Pol eta inh-1 -4.5%.
